# Data published in PubChem BioAssay (NCATS).
# Results filed as inconclusive are left out. Calls of active or inactive are those of the source. Calls come from the whole dose curve; as a rule, active = well fitted cell-killing curve with a large enough effect; inconclusive = small, poorly fitted or top-dose-only effect; inactive = flat fitted curve, though single readings scatter. *1 amine or outer side, *2 acyl side, *3 side chain or, on linkers, in order; H or OH if unused. Where a SMILES comes first, the peptide text is derived from it. Bridges are numbered along the chain shown (N, C = ends). [ ]: non-standard residue; d: D form. The star is where a group is joined. ξ: configuration not given here. ξhTyr(3S-OH,4S-OH,3'-OSO3H) = NC(C(=O)O)[C@H](O)[C@@H](O)c1ccc(O)c(OS(=O)(=O)O)c1; Orn(4R-OH,5R-OH) = O=C([C@H](C[C@@H](O)[C@@H](O)N[*:3])N[*:1])[*:2]; X2 = CCCCCOc1ccc(-c2cc(-c3ccc(C(=O)*)cc3)no2)cc1; X3 = C[C@H]1CN([*:1])C(C(=O)[*:2])[C@H]1O; ξGln(3R-OH) = NC(=O)C[C@@H](O)C(N)C(=O)O; ξPro(4R-OH) = O=C(O)C1C[C@@H](O)CN1; ξThr(3R) = C[C@@H](O)C(N)C(=O)O
# Assay: HepG2 cells viability qHTS for Zika virus inhibitors (AID 1347168)
# Settings: Zika counter-screen; series mostly up to 45.9 µM
# Outline: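 Luminescent ATP readout (CellTiter Glo) after 30 min at 37 degrees C gives viability; cells in DMEM + 4% FBS were treated 24 to 48 hours with compound, following overnight attachment.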
row,SMILES,outcome
1,COc1cccc(CNc2ccc(S(=O)(=O)Nc3nc4ccccc4s3)cc2)c1O,inactive
2,C=CC1(C)C=C2CC[C@H]3[C@@](C)(C(=O)O)CCC[C@]3(C)C2CC1 (stereo partly drawn),inactive
3,"CCCCCOc1ccc(-c2cc(-c3ccc(C(=O)N[C@H]4C[C@@H](O)[C@@H](O)NC(=O)C5[C@@H](O)[C@@H](C)CN5C(=O)C([C@H](O)CC(N)=O)NC(=O)C([C@H](O)[C@@H](O)c5ccc(O)c(OS(=O)(=O)O)c5)NC(=O)C5C[C@@H](O)CN5C(=O)C([C@@H](C)O)NC4=O)cc3)no2)cc1 (stereo partly drawn) (X2-[Orn(4R-OH,5R-OH)][ξThr(3R)][ξPro(4R-OH)][ξhTyr(3S-OH,4S-OH,3'-OSO3H)][ξGln(3R-OH)][X3]; lactam 1-C)",inactive
4,O=C(O)CC1CCC(c2ccc(-c3ccc(Nc4ccc(C(F)(F)F)nc4)cn3)cc2)CC1 (stereo not drawn),inactive
5,CCOc1ccc(-c2cc(NC(=O)c3c(F)cccc3F)c(C(=O)O)s2)cc1,inactive
6,COc1cc(Nc2nc3ccccc3nc2NS(=O)(=O)c2cccc(NC(=O)c3ccc(C)c(OC)c3)c2)cc(OC)c1,inactive
7,COc1cc2c(c(O)c1OC/C=C(\C)CC/C=C(/C)CCC=C(C)C)CN(C(CCC(=O)O)C(=O)O)C2=O (stereo not drawn),inactive
8,COc1cc(C)c(C(=O)OC2C(C)OC(OC3CCC(C)C4C3C=C(C)C3/C(C)=C\CC/C(C)=C/C5(C)C=C(C(=O)O)C(C)CC56OC(=O)/C(=C(\O)C34C)C6=O)C(O)C2O)c(OC)c1 (stereo not drawn),inactive
9,C=C1C2CCC3C(CCC4[C@@]3(C)CCC[C@@]4(C)C(=O)O)(C2)[C@@H]1OC(=O)/C(C)=C\C (stereo partly drawn),inactive
10,C=C1CCC2C(C)(C)CCC[C@]2(C)[C@H]1CC/C(C)=C/C(=O)O (stereo partly drawn),inactive
11,O=C(Nc1ccccc1)Nc1ccc(-c2ccc(C(=O)C3CCCC3C(=O)O)cc2)cc1 (stereo not drawn),inactive
12,Cc1cc(C)c2nc(-c3ccccn3)cc(C(=O)Nc3ccc(S(=O)(=O)Nc4onc(C)c4C)cc3)c2c1,inactive
13,Cc1ccc([C@@H]2CC=C(C(=O)O)[C@H](c3ccc(C(C)(C)C)cc3)N2S(=O)(=O)c2ccc(C)cc2)cc1,inactive
14,COc1cc(Nc2ccc([N+](=O)[O-])cc2C(=O)O)cc2ccccc12,inactive
15,CCc1nnc(NS(=O)(=O)c2ccc(NC(=S)NC(=O)/C=C/c3ccc(F)cc3)cc2)s1,inactive
16,CC1(C)CC=C(c2cnc3ccccc3c2)c2cc(C(=O)Nc3ccc(C(=O)O)cc3)ccc21,inactive
17,C/C(=C\CCC(C)CCO)C(=O)OC[C@H]1O[C@@H](O[C@@H]2OC=C(C(=O)O)[C@H]3CC[C@](C)(O)[C@@H]23)C(O)[C@@H](O)C1O (stereo partly drawn),inactive
18,CC1C(O)C(O)C2C(C(=O)OCCc3ccc(O)cc3)=COC(O[C@@H]3O[C@H](CO)[C@@H](O)[C@H](O)[C@H]3O)C12 (stereo partly drawn),inactive
19,CC(=O)OC12CC(C)C(OC(=O)c3ccccc3)C1/C=C(/C)C(OC(=O)c1ccccc1)CC(=O)C(C)(C)/C=C/C(C)C2=O (stereo not drawn),inactive
20,Cc1ccc2[nH]c(=O)c(C3=NN(C(=O)CCC(=O)O)C(c4ccc(Br)cc4)C3)c(-c3ccccc3)c2c1 (stereo not drawn),inactive
21,CC(C)CC(c1c(O)c(C=O)c(O)c(C=O)c1O)C1CCC(C)(O)C2CC(C(C)(C)O)CCC12C (stereo not drawn),inactive
22,COc1cnc(-c2ccc(Cn3c(CC(C)(C)C(=O)O)c(SC(C)(C)C)c4cc(OC[C@@H]5Cc6ccccc6N5C(C)=O)ccc43)cc2)nc1,inactive
23,COc1cc(/C=C/c2ccccc2)c(C(=O)O)c(O)c1CC=C(C)C,inactive
